Assay outcomes from PubChem.
This is a sample that favours compounds with a hit; in the whole collection about 3.4% have one here.
PG9 binder: PG9 antibody binding by small molecule; TR-FRET gp120-PG9 antibody binding; inhibition, % at 6.7 µM; hit rate 0.43% among 360,000; in the data active = inhibition above about 8.5%
HSP90 inh: HSP90 refolding inhibition in rabbit reticulocyte lysate | luciferase refolding luminescence, 3 h | AID 1789 | inhibition, % at 5.6 µM | hit rate 0.91% among 290,000;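 active = inhibition above the screen-wide mean plus 3 SD, computed separately per campaign, cut at about 16% in these data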;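 note: 0% = DMSO wells and 100% = 60 µM geldanamycin wells; inhibitors lower the luminescence because luciferase stays unfolded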
GAA850 FXN act: activators of GAA850 frataxin (FXN) promoter; HEK293 lucGAA850 FXN promoter luciferase reporter, 24 h; percent of 10 µM SAHA response; activation, % at 6 µM; hit rate 0.56% among 360,000; AID 540364;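 active = activation above the average of all compounds screened plus 3 SD, cutoff fixed separately per campaign, cut at about 7.5% in these data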;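 note: 0% = DMSO wells and 100% = 10 µM SAHA wells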
AI-2 QS modul: modulates the Vibrio harveyi AI-2 quorum sensing system; Vibrio harveyi JMH597 AI-2 luminescence/OD600 ratio, 9 h; active compounds read low; strain lacks LuxN and CqsS sensors; 0 = neutral-control median; activity change, % at 7.5 µM; hit rate 0.4% among 300,000; AID 2094; in the data active = activity change below about -75%, passing the limit was not always enough;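 note: luminescence divided by OD600 gain over 9 h not by final OD600 alone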
HSF1 inhib: HSF1 inhibition | hit rate 0.77% among 300,000 | activity change, negative = inhibition, % at 7.5 µM (by protocol) | NIH3T3-HGL HSE-luciferase, MG132-induced, luminescence 8 h; active compounds read low | AID 2098;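 active = more than half of replicate wells show activity change below -50%, luminescence cut by over half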;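 note: luciferase reports HSF-1 transcriptional activity via heat shock element; 0% = median of DMSO wells and -100% = zero luminescence signal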
SMARCA2 act: activators of SMARCA2 function; MG213 cells, MMTV-luciferase reporter, dexamethasone, overnight; activation, % at 9.1 µM; hit rate 1% among 370,000; AID 652017; in the data active = activation above about 7.8%;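 note: 0% = vehicle wells and 100% = reference activator wells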
HSP90 confirm: HSP90 inhibition, confirmation assay | rabbit reticulocyte lysate, luciferase refolding luminescence, 3 h | inhibition, % at 5.9 µM | shares compounds with HSP90 inh | hit rate 64% among 2,300; in the data active = inhibition above about 18%;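 note: 0% = vehicle wells and 100% = reference inhibitor wells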
luciferase ctr: firefly luciferase inhibition, HSP90 counter-screen | shares compounds with HSP90 inh | purified native firefly luciferase, luminescence | inhibition, % at 5.9 µM | hit rate 48% among 2,300 | AID 1847;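 active = inhibition above the mean inhibition of all tested sample wells plus 3 SD, cut at about 10% in these data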;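 note: 0% = DMSO with luciferase and 100% = wells lacking luciferase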
Target sequence (P08659 whole entry, looked up): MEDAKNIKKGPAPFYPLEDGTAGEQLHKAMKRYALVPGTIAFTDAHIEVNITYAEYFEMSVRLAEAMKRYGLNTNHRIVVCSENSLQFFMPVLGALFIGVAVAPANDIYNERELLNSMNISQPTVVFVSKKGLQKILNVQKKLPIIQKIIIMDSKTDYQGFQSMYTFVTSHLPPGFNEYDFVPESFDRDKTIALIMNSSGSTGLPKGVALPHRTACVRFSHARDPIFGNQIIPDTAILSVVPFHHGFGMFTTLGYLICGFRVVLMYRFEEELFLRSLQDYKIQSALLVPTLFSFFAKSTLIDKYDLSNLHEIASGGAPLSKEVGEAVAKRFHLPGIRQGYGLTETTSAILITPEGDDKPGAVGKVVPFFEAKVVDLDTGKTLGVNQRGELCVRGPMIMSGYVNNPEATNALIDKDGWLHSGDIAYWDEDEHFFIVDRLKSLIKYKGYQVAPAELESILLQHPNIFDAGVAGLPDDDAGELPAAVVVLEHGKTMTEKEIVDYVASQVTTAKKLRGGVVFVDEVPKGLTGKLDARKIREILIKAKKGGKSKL
The depositor's hits bear a star; x = no result shown.

SMILES	PG9 binder	HSP90 inh	GAA850 FXN act	AI-2 QS modul	HSF1 inhib	SMARCA2 act	HSP90 confirm	luciferase ctr
CC(C)(C)C1CCc2onc(C(=O)NC3CCCC3)c2C1 (stereo not drawn)	2	4	1	7	-8	1	x	x
COc1ccc2c(=O)c(-c3ccccc3)coc2c1	0	4	3	37	24	4	x	x
COc1ccc(C(=O)OCCOc2ccccc2C(C)=O)c(O)c1	-1	28*	2	20	-3	0	7	-4
O=C(Nc1ccc(N2CCOCC2)cc1)c1cnsn1	-2	71*	-10	15	-38	-2	83*	76*
COc1ccc(C(=O)NC(=S)NNC(=O)c2ccccc2O)cc1	-1	-3	-2	13	3	2	x	x
CC1CCN(C(=O)N2c3ccccc3Sc3ccccc32)CC1	3	19*	0	15	12	-2	8	2
O=C(NCCc1ccc(Cl)cc1)c1ccc2c(c1)OCCO2	0	18*	4	11	13	0	27*	23*
Cc1nnc(SCC(=O)Nc2ncc3c(n2)CCCC3=O)s1	0	3	-1	30	-4	1	x	x
Cc1cc(/C=N/Nc2ncnc(N)c2[N+](=O)[O-])c(C)n1-c1ccccc1	-3	76*	-11	10	x	-8	95*	92*
CSc1ccc(/C=C/C(=O)Nc2ccccc2)cc1	-1	23*	0	10	x	-1	71*	67*
COc1ccccc1NC(=O)CSc1nc2ccccc2cc1Cc1ccccc1	0	31*	4	5	5	4	24*	-12
O=C(Nc1ccccc1C(=O)N1CCCC1)c1ccccc1	2	27*	1	7	-12	-4	-3	-5
CCCCNC(=O)C1(C)CCCCCN1Cc1cccc2c(OC)cc(C(=O)OCC)cc12 (stereo not drawn)	1	x	2	x	x	-4	x	x
COc1ccc(C(=O)Oc2c(CN3CCOCC3)cc(Cl)c3cccnc23)cc1	-1	4	0	0	-11	-1	x	x
Cc1oc(-c2ccc(-c3ccccc3)cc2)nc1CN1CCN(CC(=O)N(C)C)CC1	5	67*	4	15	2	3	79*	18*
OC1=C(O)c2nc3cc(F)ccc3nc21	-24	1	1	x	1	0	x	x
CC(C)(C)c1ccc(C(=O)NCCOc2ccccc2F)cc1	-1	63*	-10	-14	-71*	-4	80*	78*
O=C(Nc1ccc(NC(=O)C2CCCCC2)cn1)c1ccco1	-4	22*	5	33	8	1	55*	47*
C=CCN=C1NC(CCc2ccccc2)C(C(=O)OC)=C(C)N1C (stereo not drawn)	1	x	x	x	x	-3	x	x
O=C(c1ccc(NS(=O)(=O)c2cccc(F)c2)cc1)N1CCCCC1	-1	24*	0	2	-4	1	-9	-11
COc1ccccc1CCn1cnc(-c2cccc(Br)c2)c1CC(C)C	1	x	x	x	x	-8	x	x
Cc1cc2nc(-c3cccnc3SCC(=O)NCc3ccco3)[nH]c2cc1C	3	18*	6	52	5	5	23*	7
Cc1cccc(NC(=O)Nc2cccc(F)c2)n1	1	4	4	8	13	3	x	x
Clc1ccc(-c2nnc3n2N=C(c2ccc(-c4ccccc4)cc2)CS3)c(Cl)c1	x	x	x	x	x	-6	x	x
COc1ccc(/C=N/Nc2cc(OC)ncn2)cc1	-1	18*	4	29	33	3	31*	26*
SMILES	PG9 binder	HSP90 inh	GAA850 FXN act	AI-2 QS modul	HSF1 inhib	SMARCA2 act	HSP90 confirm	luciferase ctr
O=C(CN1C(=O)NC2(CCc3ccccc32)C1=O)NCc1ccc(F)cc1 (stereo not drawn)	-1	x	1	x	x	0	x	x
CC1CCN(C(=O)c2cc3c(ccc4ccccc43)o2)CC1	-1	25*	2	35	-7	3	49*	34*
CC(C)C[C@H]1COc2cccc(F)c2S(=O)(=O)N1	0	x	x	x	x	-2	x	x
CCN(CC)CCOC(=O)c1ccc(NC(=O)CCCN2C(=O)S/C(=C/c3ccc(OC)cc3)C2=S)cc1	x	34*	-13	-4	-46	x	30*	-26
COc1ccc2oc(C(=O)Nc3ccc(C)cn3)c(C)c2c1	4	x	1	12	19	3	x	x
O=C(Nc1ccccc1C(F)(F)F)c1cc(-c2ccccc2O)on1	1	21*	3	1	23	2	2	-9
CSc1oc(-c2ccco2)nc1S(=O)(=O)c1ccc(F)cc1	-1	-3	1	51	7	0	x	x
Nc1nnc(-c2ccccc2[N+](=O)[O-])o1	-1	30*	0	18	-14	3	-2	-9
CCOC(=O)Nc1cc(C(=O)OCC)c(C)nc1C	0	27*	-1	21	6	1	3	-3
O=C(Nc1ccc(F)cc1)N1CCCN(c2nccc(C(F)(F)F)n2)CC1	0	-5	0	5	5	-4	x	x
CC1CCCN(c2ccc(C(=O)NCc3cccs3)cn2)C1 (stereo not drawn)	0	-2	5	16	25	1	x	x
CCOC(=O)C(CCCP(=O)(c1ccccc1)c1ccccc1)(NC(C)=O)C(=O)OCC	-2	23*	1	-11	-9	-5	-9	-12
Cc1c(C(=O)Nc2ccccc2)cnn1-c1ccccc1	-2	x	3	8	14	5	x	x
Cc1ccc2nc(-c3ccccc3N)[nH]c2c1	-1	22*	3	15	-7	7	39*	33*
Cc1ccc(CCNC(=O)c2cc(C)nn2-c2ccccc2)cc1	-2	2	0	13	4	-2	x	x
Nc1nc(-c2ccco2)c(-c2ccco2)s1	-4	20*	3	24	10	0	0	-3
Cc1ccsc1/C=C1\CCc2ccccc2C1=O	2	31*	-1	0	-8	5	79*	71*
COc1ccc(/C=N/N2C(=O)CSC2=S)cc1	-1	2	1	22	8	1	x	x
CCCN1CCCCC(NC(=O)c2ccc(Cl)cc2Cl)C1=O (stereo not drawn)	-1	x	x	x	x	0	x	x
O=[N+]([O-])c1ccc(COc2cccc(CO)c2)cc1	1	x	x	x	x	6	x	x
COc1ccc(/C(C)=N/Nc2ccc(C(=O)O)cc2)c(OC)c1	-5	22*	4	-58	-7	4	13	19*
CC(C)(C)OC(=O)N1CCN(C(=O)Nc2ccc3c(c2)OCCO3)CC1	1	5	3	-2	-25	-1	x	x
